# Measurements taken from PubChem BioAssay (NCATS).
# A number with no mark means an inactive call. Results filed as inconclusive are left out. Entries that show only a call come without a potency. Activity calls are given as the source filed them. Unless noted, calls come from the whole dose curve; as a rule, active = well fitted curve in the direction sought with a large enough effect; inconclusive = small, poorly fitted or top-dose-only effect, or another doubt; inactive = no such curve, though single readings can be large; an effect the other way counts as inactive or inconclusive.
# Columns and labels:
# [1] = target: DNA repair nuclease/redox regulator APEX1 (Homo sapiens) (UniProt P27695); test: qHTS Validation Assay for Inhibitors of the Human Apurinic/apyrimidinic Endonuclease 1 (APE1) (AID 1705;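 note: TAMRA fluorescence gain over two minutes as APE1 cuts a quenched THF abasic duplex; series mostly up to about 57 µM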)
# Sequence of DNA repair nuclease/redox regulator APEX1 (Homo sapiens) (P27695 whole entry, looked up): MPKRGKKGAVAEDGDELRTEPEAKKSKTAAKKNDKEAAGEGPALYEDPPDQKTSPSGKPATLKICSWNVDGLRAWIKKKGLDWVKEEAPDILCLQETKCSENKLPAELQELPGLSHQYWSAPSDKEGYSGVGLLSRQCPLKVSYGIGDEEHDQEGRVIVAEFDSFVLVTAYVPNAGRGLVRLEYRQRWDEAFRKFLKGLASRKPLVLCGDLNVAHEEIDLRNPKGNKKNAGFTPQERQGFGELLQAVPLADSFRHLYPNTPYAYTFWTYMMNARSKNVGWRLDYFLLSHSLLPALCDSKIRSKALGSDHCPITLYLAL
# Outline: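 Read-out: TAMRA fluorescence (525 nm ex, 598 nm em) from cleavage of a quenched THF abasic-site duplex, 50 nM final; activity taken as intensity change between third and first of three reads 60 s apart.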
# [2] = Counterscreen for APE1 Inhibitors: Fluorescent Dye Displacement Validation Assay (AID 1707)
# Outline: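 Reaction mixture of 250 nM Thiazole Orange and 50 nM double-stranded abasic-site DNA was dispensed, compounds were pin-transferred, and fluorescence was read at endpoint (480 nm ex, 540 nm em). Reduced fluorescence indicated dye displacement by DNA binding.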
# [3] = target: Endonuclease 4 (Escherichia coli (strain K12)) (UniProt P0A6C1); test: Counterscreen for APE1 Inhibitors: qHTS Validation Assay for Inhibitors of Endonuclease IV (AID 1708)
# Outline: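 Incision of a double-stranded 50 nM TAMRA/BHQ-2 abasic substrate was followed kinetically (525/598 nm, reads every 60 s) after 15 min enzyme–compound preincubation with 2 nM EndoIV in pH 7.5 Tris buffer with MgCl2, DTT and Tween-20; concentration-response format.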
# [4] = qHTS for differential inhibitors of proliferation of Plasmodium falciparum line 7G8 (AID 1815);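 note: potency is the fitted concentration of half-maximal effect; parasite growth measured after three days of incubation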
# [5] = qHTS for differential inhibitors of proliferation of Plasmodium falciparum line GB4 (AID 1816); details: Potency: Plasmodium falciparum GB4 proliferation inhibition;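 note: potency is the fitted concentration of half-maximal effect; parasite growth measured after 72 h incubation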
# [6] = qHTS for differential inhibitors of proliferation of Plasmodium falciparum line 3D7 (AID 1876); note: potency is the fitted concentration of half-maximal effect
# [7] = qHTS for differential inhibitors of proliferation of Plasmodium falciparum line D10 (AID 1877);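 note: potency is the fitted concentration of half-maximal effect; parasites grown with compound for 72 h before DNA staining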
# [8] = qHTS for differential inhibitors of proliferation of Plasmodium falciparum line Dd2 (AID 1882); details: Potency: Plasmodium falciparum Dd2 proliferation inhibition; note: potency is the fitted concentration of half-maximal effect; nearly all actives have a fitted effect of over 65% in size
# Outline: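 SYBR Green DNA fluorescence (ex 485, em 535 nm) after overnight lysis quantifies parasite growth; compound exposure lasted 72 h at 37 C on infected red cells at 2.5% hematocrit, 0.3% parasitemia (final). Artemisinin 0.29 uM and vehicle wells define normalization.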
# [9] = qHTS for differential inhibitors of proliferation of Plasmodium falciparum line W2 (AID 1883); details: Potency: Plasmodium falciparum W2 proliferation inhibition;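 note: potency is the fitted concentration of half-maximal effect; parasites grown with compound for 72 h before lysis and staining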
# [10] = qHTS for differential inhibitors of proliferation of Plasmodium falciparum line HB3 (AID 1886); details: Potency: Plasmodium falciparum HB3 proliferation inhibition;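 note: potency is the fitted concentration of half-maximal effect; parasites grown with compound for 72 h before SYBR Green readout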
# [11] = qHTS Assay for Modulators of Human Peripheral Myelin Protein 22 (PMP22) Expression/Activity (AID 1967; active = well fitted curve in the direction sought with a large enough effect in the signal ratio; the % refers to the signal ratio)
# Outline: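 Mouse MSC80 Schwann line, Pmp22 promoter–CBG68 reporter, EF-alpha–CBR internal control. 24h compound exposure, 37 °C/5% CO2, DMEM + 10% FBS. Readout: corrected green/red luminescence ratio, normalized to untreated cells; concentration-response curves fitted and classified.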
# [12] = target: Ferritin light chain (Equus caballus) (UniProt P02791); test: qHTS Validation Assay for Identification of Novel General Anesthetics (AID 2323); note: series mostly up to about 77 µM
# Sequence of Ferritin light chain (Equus caballus) (P02791 2-175 limits assumed): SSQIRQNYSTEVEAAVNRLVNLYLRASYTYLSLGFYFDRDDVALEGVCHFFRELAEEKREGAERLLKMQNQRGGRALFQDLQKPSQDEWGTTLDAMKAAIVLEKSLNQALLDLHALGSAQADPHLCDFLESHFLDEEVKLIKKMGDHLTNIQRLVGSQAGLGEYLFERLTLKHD
# Outline: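 10 uM horse-spleen apoferritin + 1-AMA (50% saturated, PBS); cpd pin-transferred, 10 min RT. Ex 380/Em 535 nm endpoint. Activity normalized between free 1-AMA and 1-AMA/apoferritin; 4-parameter Hill fit of concentration-response.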
# [13] = target: ATP-dependent DNA helicase Q1 (Homo sapiens) (UniProt P46063); test: qHTS Validation Assay for Inhibitors of RecQ-Like Dna Helicase 1 (RECQ1) (AID 2353)
# Outline: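 RECQ1T1 50 nM; forked duplex (20 bp + 30-nt ss tails) 200 nM, ATP 2 mM final; pH 8.0, 2 mM MgCl2, 2.5 ug/ml poly(dI-dC); 15 min compound preincubation; discontinuous kinetic read over 2 h at RT.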
# [14] = target: RecQ-like DNA helicase BLM (Homo sapiens) (UniProt P54132); test: qHTS Validation Assay for Inhibitors of Bloom's syndrome helicase (BLM) (AID 2364)
# Sequence of RecQ-like DNA helicase BLM (Homo sapiens) (P54132 whole entry, looked up): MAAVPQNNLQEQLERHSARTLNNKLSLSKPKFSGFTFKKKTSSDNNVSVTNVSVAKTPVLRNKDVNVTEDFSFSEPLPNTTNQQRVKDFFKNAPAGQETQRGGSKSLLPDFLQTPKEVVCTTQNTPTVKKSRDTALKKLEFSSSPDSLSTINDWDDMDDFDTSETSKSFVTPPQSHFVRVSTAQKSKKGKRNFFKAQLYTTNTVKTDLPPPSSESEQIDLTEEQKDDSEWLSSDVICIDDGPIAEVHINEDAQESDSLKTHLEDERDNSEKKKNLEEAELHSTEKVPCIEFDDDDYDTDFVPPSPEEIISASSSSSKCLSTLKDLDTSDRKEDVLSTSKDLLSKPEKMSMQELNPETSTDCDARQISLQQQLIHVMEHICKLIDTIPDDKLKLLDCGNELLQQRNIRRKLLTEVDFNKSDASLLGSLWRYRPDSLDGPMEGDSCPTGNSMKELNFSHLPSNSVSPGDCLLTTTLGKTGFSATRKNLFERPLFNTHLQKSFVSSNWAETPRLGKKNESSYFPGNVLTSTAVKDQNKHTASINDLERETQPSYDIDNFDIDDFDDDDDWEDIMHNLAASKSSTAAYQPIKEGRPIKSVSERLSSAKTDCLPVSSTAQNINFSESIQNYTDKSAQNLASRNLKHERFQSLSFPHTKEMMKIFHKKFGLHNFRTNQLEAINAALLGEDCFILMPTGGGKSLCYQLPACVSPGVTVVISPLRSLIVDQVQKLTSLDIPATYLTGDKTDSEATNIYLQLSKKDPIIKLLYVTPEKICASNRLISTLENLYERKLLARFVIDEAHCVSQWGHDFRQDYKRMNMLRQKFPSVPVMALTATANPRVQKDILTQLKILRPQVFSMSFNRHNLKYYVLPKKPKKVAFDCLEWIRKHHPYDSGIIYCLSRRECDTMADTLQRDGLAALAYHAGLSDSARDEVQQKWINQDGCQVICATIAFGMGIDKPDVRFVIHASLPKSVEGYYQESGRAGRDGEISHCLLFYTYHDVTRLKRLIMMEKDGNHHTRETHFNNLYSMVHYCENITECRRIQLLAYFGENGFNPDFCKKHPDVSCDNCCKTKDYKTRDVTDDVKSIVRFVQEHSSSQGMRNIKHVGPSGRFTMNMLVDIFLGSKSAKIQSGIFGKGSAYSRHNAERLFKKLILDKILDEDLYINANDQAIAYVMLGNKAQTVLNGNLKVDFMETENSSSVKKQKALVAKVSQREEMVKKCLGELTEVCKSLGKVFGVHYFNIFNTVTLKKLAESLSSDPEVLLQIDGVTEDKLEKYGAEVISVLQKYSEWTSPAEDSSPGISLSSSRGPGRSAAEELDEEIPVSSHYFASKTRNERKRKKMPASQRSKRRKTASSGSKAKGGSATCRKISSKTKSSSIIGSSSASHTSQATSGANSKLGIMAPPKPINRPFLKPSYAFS
# Outline: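 Forked 20-bp duplex substrate (200 nM, TAMRA/BHQ-2) plus 2 mM ATP added after 15 min compound preincubation with 50 nM enzyme, pH 8.0, poly(dI-dC) 2.5 ug/ml. Strand separation followed by fluorescence (525/598 nm) over 2 h, normalized to enzyme-free and DMSO controls.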
# [15] = Quantitative high throughput screen for delayed death inhibitors of the malarial parasite plastid, 96 hour incubation (AID 488745); note: potency is the fitted concentration of half-maximal effect; nearly all actives have a fitted effect of over 70% in size
# Outline: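 Readout is firefly luciferase luminescence from an integrated reporter in P. falciparum; lower signal marks inhibited growth. Cultures at 2% hematocrit and 0.1% parasitemia were treated with compound across two generations (96 h, 37 C, 5% CO2).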
# [16] = Quantitative high throughput screen for delayed death inhibitors of the malarial parasite plastid, 48 hour incubation (AID 488752); note: potency is the fitted concentration of half-maximal effect; nearly all actives have a fitted effect of over 65% in size
# Outline: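 First, compound was pinned into RPMI 1640 medium containing 0.5% Albumax. Next, reporter-parasite-infected erythrocytes were added to 2% hematocrit and 0.1% parasitemia. After 48 h at 37 C under 5% CO2, luciferase detection reagent was added and luminescence read.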
# [17] = target: Transient receptor potential cation channel subfamily V member 1 (Homo sapiens) (UniProt Q8NER1); test: HTS Assay for Compounds that Act as Enhancers of the Vanilloid Receptor 1 (AID 488979)
# Sequence of Transient receptor potential cation channel subfamily V member 1 (Homo sapiens) (Q8NER1 whole entry, looked up): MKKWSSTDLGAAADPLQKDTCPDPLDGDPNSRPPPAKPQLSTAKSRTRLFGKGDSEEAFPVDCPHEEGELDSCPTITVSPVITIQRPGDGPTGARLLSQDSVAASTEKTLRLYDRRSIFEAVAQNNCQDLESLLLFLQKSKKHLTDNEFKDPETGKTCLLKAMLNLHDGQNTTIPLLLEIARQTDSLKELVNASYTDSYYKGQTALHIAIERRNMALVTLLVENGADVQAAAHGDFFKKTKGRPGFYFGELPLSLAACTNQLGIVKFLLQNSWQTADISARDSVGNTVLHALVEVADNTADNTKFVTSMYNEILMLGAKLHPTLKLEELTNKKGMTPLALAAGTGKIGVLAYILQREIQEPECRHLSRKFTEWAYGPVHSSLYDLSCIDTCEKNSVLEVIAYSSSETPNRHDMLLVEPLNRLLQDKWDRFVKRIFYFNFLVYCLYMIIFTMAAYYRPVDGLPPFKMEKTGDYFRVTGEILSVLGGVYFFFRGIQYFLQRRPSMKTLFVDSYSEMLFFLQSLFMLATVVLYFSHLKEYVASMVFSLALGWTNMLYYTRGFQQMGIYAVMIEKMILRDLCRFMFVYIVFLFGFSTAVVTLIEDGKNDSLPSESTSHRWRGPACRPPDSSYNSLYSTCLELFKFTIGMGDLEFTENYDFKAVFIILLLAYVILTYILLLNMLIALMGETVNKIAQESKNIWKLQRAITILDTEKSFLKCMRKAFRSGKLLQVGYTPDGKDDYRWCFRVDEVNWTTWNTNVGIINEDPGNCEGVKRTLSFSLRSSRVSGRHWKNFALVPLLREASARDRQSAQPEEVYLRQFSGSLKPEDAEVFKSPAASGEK
# Outline: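 Calcium influx kinetics via Fluo-8 (480/520 nm) in TRPV1-expressing cells, 2000/well cultured overnight at 35.5C. Compound-alone read 3 min (agonist phase), followed by EC20 capsaicin challenge for 2 min (enhancer phase).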
# [18] = target: Thyrotropin-releasing hormone receptor (Homo sapiens) (UniProt P34981); test: qHTS for Small Molecule Agonists and Allosteric Enhancers of Human TRH Receptor: Validation Screen for Agonists (AID 493127;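 active = calcium activation more than 3 SD above the typical response in the agonist read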;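 note: intracellular calcium rise by fluo-8 fluorescence before TRH EC20 addition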); details: TRH receptor agonist cell assay; at 2 µM; active compounds read high
# Sequence of Thyrotropin-releasing hormone receptor (Homo sapiens) (P34981 whole entry, looked up): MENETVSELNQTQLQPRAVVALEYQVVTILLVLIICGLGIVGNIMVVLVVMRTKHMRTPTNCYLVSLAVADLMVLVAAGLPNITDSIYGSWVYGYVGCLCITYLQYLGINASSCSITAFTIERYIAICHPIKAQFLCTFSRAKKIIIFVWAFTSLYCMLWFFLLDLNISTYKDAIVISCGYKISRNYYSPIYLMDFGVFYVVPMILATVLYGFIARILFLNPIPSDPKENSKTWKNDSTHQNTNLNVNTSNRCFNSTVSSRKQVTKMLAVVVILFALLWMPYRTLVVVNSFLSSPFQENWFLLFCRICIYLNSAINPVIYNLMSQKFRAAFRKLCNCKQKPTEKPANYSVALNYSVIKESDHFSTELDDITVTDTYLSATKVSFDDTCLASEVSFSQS
# Outline: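 Compounds are added by online pintool to dye-loaded TRHR cells while fluorescence is recorded every second. A rise in calcium signal during the agonist read marks activation; a later 10 nM TRH addition (EC20) serves the separate enhancer mode.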
# [19] = target: Galactokinase (Homo sapiens) (UniProt P51570); test: qHTS Validation Assay for Inhibitors of Human Galactokinase (GALK) (AID 493189)
# Outline: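 Luminescence from leftover ATP (Kinase-Glo Plus, 10 min) served as read-out after a 1 h room-temperature reaction of 5 nM GALK, 100 uM galactose and 35 uM ATP at pH8.0.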
# [20] = target: Voltage-gated inwardly rectifying potassium channel KCNH2 (Homo sapiens) (UniProt Q12809); test: qHTS Assay for Small Molecule Inhibitors of the Human hERG Channel Activity (AID 588834);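 note: top concentration of the series differs between compounds; lower thallium flux fluorescence means stronger hERG block; nearly all actives have a fitted effect of over 50% in size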
# Outline: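 Thallium-flux (FluxOR) read-out on FDSS: fluorescence read 10 s before and 2 min after stimulation buffer. hERG-BacMam-transduced U2OS cells, compound exposure about 10 min. AC50 by standard Hill equation.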
# [21] = target: Cytochrome P450 3A4 (Homo sapiens) (UniProt P08684); test: qHTS Assay for Inhibitors and Substrates of Cytochrome P450 3A4 (AID 884); note: potency is the fitted concentration of half-maximal effect; nearly all actives have a fitted effect of over 50% in size
# Sequence of Cytochrome P450 3A4 (Homo sapiens) (P08684 whole entry, looked up): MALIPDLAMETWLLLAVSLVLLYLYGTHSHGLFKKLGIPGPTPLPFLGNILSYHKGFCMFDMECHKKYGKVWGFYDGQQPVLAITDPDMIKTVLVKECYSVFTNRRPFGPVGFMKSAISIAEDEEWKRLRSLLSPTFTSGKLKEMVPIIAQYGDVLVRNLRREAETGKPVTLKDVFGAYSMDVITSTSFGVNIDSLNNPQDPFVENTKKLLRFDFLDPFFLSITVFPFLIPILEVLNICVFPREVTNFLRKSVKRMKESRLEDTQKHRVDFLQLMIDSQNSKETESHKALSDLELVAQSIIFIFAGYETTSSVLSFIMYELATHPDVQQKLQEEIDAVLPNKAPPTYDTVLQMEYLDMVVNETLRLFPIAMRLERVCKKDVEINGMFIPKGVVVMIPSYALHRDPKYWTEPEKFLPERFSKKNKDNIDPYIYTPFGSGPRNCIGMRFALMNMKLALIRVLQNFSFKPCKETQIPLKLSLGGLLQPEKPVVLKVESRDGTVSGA
# Outline: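 Luminescent readout of luciferin produced by CYP3A4 (20 nM) dealkylation of Luciferin-PPXE, 25 uM (its KM). NADPH-driven reaction ran 60 min at RT after 10 min compound preincubation; data scaled to 57 uM ketoconazole as 100% inhibition.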
# [22] = target: Cytochrome P450 3A4 (Homo sapiens) (UniProt P08684); test: qHTS Assay for Activators of Cytochrome P450 3A4 (AID 885); note: nearly all actives have a fitted effect of over 65% in size
# Outline: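 Human CYP3A4 dealkylates Luciferin-PPXE to luciferin, which luciferase detection converts to light. Substrate was at its KM (25uM), buffer 200mM KPO4, reaction 60 min at RT.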
# [23] = target: Ubiquitin carboxyl-terminal hydrolase 1 (Homo sapiens) (UniProt O94782); test: Inhibitors of USP1/UAF1: Pilot qHTS (AID 504865);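 note: rhodamine fluorescence freed from ubiquitin-rhodamine substrate followed over time; top concentration of the series differs between compounds; nearly all actives have a fitted effect of over 35% in size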
# Outline: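 1nM USP1/UAF1 + cpd, 15 min RT; start w/ Ub-Rho 150nM final; kinetic FL 480/540 nm, 6 reads q60 s. Buffer 50mM HEPES pH 7.8, 0.5mM EDTA, 1mM TCEP, 0.01% Tween-20, 0.1 mg/ml BSA.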
# [24] = target: DNA dC->dU-editing enzyme APOBEC-3G (Homo sapiens) (UniProt Q9HC16); test: qHTS for inhibitors of Vif-A3G interactions: Validation (AID 588379)
# Sequence of DNA dC->dU-editing enzyme APOBEC-3G (Homo sapiens) (Q9HC16 whole entry, looked up): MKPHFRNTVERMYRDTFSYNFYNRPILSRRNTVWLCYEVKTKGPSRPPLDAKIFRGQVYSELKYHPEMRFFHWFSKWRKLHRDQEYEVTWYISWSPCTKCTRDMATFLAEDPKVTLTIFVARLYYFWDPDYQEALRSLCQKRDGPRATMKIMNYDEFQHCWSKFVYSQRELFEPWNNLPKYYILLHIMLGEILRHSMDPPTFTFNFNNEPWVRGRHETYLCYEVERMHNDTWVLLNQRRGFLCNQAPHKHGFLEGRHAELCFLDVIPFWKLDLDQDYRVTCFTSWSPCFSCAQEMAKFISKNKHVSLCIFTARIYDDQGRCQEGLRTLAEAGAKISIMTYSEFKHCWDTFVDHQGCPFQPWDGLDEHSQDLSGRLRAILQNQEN
# Outline: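 Yellow fluorescence (Ex 488, Em 500-530) of Vif-coexpressing HeLa A3G-eYFP cells, scanned by Acumen cytometer, reports blocked A3G degradation. Cells plated at 700/well overnight at 37 deg C before compound addition, then a further overnight compound incubation at 37 deg C.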
# [25] = target: Rap guanine nucleotide exchange factor 4 (Homo sapiens) (UniProt Q8WZA2); test: Confirmatory qHTS for antagonist of cAMP-regulated guanine nucleotide exchange factor 4 (EPAC2) (AID 1645885); note: nearly all actives have a fitted effect of over 25% in size
# Sequence of Rap guanine nucleotide exchange factor 4 (Homo sapiens) (Q8WZA2 whole entry, looked up): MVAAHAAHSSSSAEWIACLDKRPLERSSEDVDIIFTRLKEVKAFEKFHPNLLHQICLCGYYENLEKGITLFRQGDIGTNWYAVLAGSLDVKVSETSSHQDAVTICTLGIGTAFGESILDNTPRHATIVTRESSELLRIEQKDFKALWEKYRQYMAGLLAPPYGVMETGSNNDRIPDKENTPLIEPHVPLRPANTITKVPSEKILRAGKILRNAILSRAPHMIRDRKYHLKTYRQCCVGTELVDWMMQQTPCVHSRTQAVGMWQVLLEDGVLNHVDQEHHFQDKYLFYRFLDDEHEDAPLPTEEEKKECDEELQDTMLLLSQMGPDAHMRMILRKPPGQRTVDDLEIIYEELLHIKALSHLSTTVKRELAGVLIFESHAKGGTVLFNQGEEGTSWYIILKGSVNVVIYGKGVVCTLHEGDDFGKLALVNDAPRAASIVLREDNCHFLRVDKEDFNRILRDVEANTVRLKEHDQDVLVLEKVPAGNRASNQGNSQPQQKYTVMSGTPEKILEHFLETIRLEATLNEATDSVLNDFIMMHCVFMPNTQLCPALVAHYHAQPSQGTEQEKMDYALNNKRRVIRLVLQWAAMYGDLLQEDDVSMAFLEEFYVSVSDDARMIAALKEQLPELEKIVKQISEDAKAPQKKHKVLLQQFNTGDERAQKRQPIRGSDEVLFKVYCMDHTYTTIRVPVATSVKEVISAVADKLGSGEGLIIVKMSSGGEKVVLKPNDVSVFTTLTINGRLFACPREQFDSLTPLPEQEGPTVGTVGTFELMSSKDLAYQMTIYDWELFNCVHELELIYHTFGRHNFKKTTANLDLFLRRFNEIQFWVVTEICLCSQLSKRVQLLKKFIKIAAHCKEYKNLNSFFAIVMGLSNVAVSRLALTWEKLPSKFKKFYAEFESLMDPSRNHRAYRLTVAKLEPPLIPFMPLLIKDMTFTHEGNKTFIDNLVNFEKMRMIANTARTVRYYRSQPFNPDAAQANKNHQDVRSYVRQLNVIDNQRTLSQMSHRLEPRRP
structure (smiles),measurement,setting,value
C[C@H]1c2cccc(O)c2C(O)=C2C(=O)[C@]3(O)C(O)=C(C(N)=O)C(=O)C(N(C)C)[C@@H]3[C@@H](O)C21 (stereo not given in full),Potency,[1],inactive
same,outcome,[2],inactive
same,Potency,[3],inactive
same,Potency,[4],4.47 µM (active)
same,Potency,[5],8.91 µM (active)
same,Potency,[6],1 µM (active)
same,Potency,[7],11.2 µM (active)
same,Potency,[8],5.01 µM (active)
same,Potency,[9],1 µM (active)
same,Potency,[10],6.31 µM (active)
same,outcome,[11],inactive
same,outcome,[12],inactive
same,outcome,[13],inactive
same,Potency,[14],inactive
same,Potency,[15],370 nM (active)
same,Potency,[16],6.57 µM (active)
same,outcome,[17],inactive
same,activation,[18],-0.125%
same,outcome,[19],inactive
same,Potency,[20],inactive
COc1ccc(/C=C/C(=O)c2cccs2)c(OC)c1,Potency,[21],6.31 µM (active)
same,outcome,[22],inactive
same,Potency,[23],inactive
same,outcome,[24],inactive
same,Potency,[25],inactive
